# Measured values reported in PubChem BioAssay AID1626 (SRMLSC, 2009).
# Several values for one entry are separate records, joined by “and”; a condition that tells them apart may be missing. Equal entries are not always repeated. Hit rate of the full screen: of about 220,000 compounds, about 2,000 (0.91%) were called active. Another 2% or so got no clear call; they are omitted. Rule as the data show it: inconclusive = inhibition above about 80% without an active follow-up result; inactive = below that; test concentration not stated here. A selection follows. Potency and affinity values are given separately.
# Assay: M. tuberculosis H37Rv growth inhibitors, H37Rv strain (AID 1626);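 also: bacteria incubated seven days before Alamar blue readout; 0% = bacteria only wells and 100% = bacteria with antibiotic wells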
# Details: stronger effect = higher value, concentration not given here
row,Structure (SMILES),inhibition
1,COc1ccc(CN(C)Cc2nc3scc(-c4ccccc4)c3c(=O)[nH]2)cc1OC,3.92% (inactive)
2,COC(=O)N1CCN(c2ccc(Cl)c(Cl)c2)CC1,-4.81% (inactive)
3,CCOC(=O)N1CCN(c2ccc(Cl)c(Cl)c2)CC1,6.01% (inactive)
4,O=S1(=O)CCN(CCc2c[nH]c3ccccc23)CC1,3.01% (inactive)
5,CCC(=O)Nc1nnc(-c2ccccn2)o1,5.88% (inactive)
6,O=C(Nc1nnc(-c2ccncc2)o1)c1cccc(N2C(=O)CCC2=O)c1,-4.89% (inactive)
7,CC(=O)Nc1nnc(-c2ccccn2)o1,-3.3% (inactive)
8,N#Cc1ccc(C(=O)Nc2nnc(-c3ccccn3)o2)cc1,1.74% (inactive)
9,O=C(CCc1ccccc1)Nc1nnc(-c2ccccn2)o1,-4.88% (inactive)
10,COC(=O)c1ccc(C(=O)Nc2nnc(-c3cccnc3)o2)cc1,-5.5% (inactive)
11,Cc1nnsc1C(=O)N(Cc1ccccc1)C(C)C,-4.27% (inactive)
12,Cc1ccc(CNC(=O)C2CC(c3cccc(F)c3)=NO2)cc1 (stereo unspecified),9.15% (inactive)
13,OC(C#CCN1CCOCC1)(c1ccccc1)C1CCCC1 (stereo unspecified),2.94% (inactive)
14,CC1CCCCC1NC(=O)CSc1nnc(COc2ccccc2Cl)o1 (stereo unspecified),-2.14% (inactive)
15,Cc1cc(C)nc(SCc2nnc(SCC(=O)OC3CCCCC3)o2)n1,48.1% (inactive)
16,Cc1ccc(C(=O)CSc2nnc(COc3cccc(C)c3)o2)cc1,-2.67% (inactive)
17,Cc1ccc(C(=O)CSc2nnc(COc3cc(C)cc(C)c3)o2)cc1,-3.69% (inactive)
18,O=C(CSc1nnc(COc2ccccc2Cl)o1)NC(=O)NC1CCCC1,5.08% (inactive)
19,CCOC(=O)CSc1nnc(COc2cccc(C)c2)o1,-4.7% (inactive)
20,CCn1cc(C(=O)OCC(=O)Nc2c(C)cccc2C)c(=O)c2ccc(C)nc21,0.89% (inactive)
21,Cc1ccccc1CSCCNC(=O)CCSc1ccccc1,-2.07% (inactive)
22,CCOC(=O)c1ccc(NC(=O)CSc2nnc(COc3ccccc3OC)n2CC)cc1,6.35% (inactive)

row,Structure (SMILES),inhibition
1,CCc1cccc(CC)c1NC(=O)c1ccccc1CCc1ccccc1,2.03% (inactive)
2,COC(c1ccccc1)c1nnc(CCC(=O)N(C)CCc2ccccc2)o1 (stereo unspecified),-1.5% (inactive)
3,O=C(CCn1cnc2ccccc2c1=O)Nc1nc(-c2ccc(Br)cc2)cs1,-1.09% (inactive)
4,COc1ccc(/C=C2/N=C(SCC(=O)Nc3cc(C)on3)N(c3ccccc3)C2=O)cc1,2.4% (inactive)
5,C=CCn1c(CNC(=O)c2ccccc2C)nnc1SCC(=O)NC1CCCC1,-7.41% (inactive)
6,CN1CCN(CCCN2c3ccccc3Sc3ccc(Cl)cc32)CC1,-5.97% (inactive) and 68.2% (inactive) and 79.9% (inactive)
7,CN1CCN(C2=Cc3ccccc3Sc3cc(F)c(F)cc32)CC1,11.1% (inactive)
8,CN1CCN(C2=Cc3ccccc3Sc3cc(F)ccc32)CC1,2.61% (inactive)
9,CN1CCN(c2ccc(F)cc2N)CC1,0.4% (inactive)
10,CCc1ccc(CCC(=O)Nc2nnc(CC)s2)o1,7.07% (inactive)
11,COc1ccc(CNc2nc3nc(C)c(Cl)c(C)n3n2)cc1,-2.45% (inactive)
12,O=S(=O)(c1ccc2c(c1)OCCCO2)N1CCNCC1,-0.23% (inactive)
13,O=C(c1ccc2c(c1)OCCO2)N1CCCC(CNS(=O)(=O)c2cccs2)C1 (stereo unspecified),4.35% (inactive)
14,Cc1[nH]c2ccccc2c1SCCNC(=O)c1ccc(Br)o1,-0.07% (inactive)
15,CCC(=O)Nc1cccc(NC(=O)c2ccc(C)c([N+](=O)[O-])c2)c1,15.4% (inactive)
16,CC(=O)OCCNC(=O)c1cc2ccccc2oc1=O,-6.56% (inactive)
17,CN(C)CCNC(=O)c1cc2ccccc2oc1=O,2.99% (inactive)
18,CCC1(CC)C(=O)N(C)C(=O)NC1=Nc1ccc(OC)cc1,-7.12% (inactive)
19,NS(=O)(=O)c1ccc(N=C2C(=O)Nc3ccccc32)cc1,-2.66% (inactive)
20,O=S(=O)(Nc1nccs1)c1ccc(F)cc1,-3.51% (inactive)
21,O=[N+]([O-])c1ccccc1S(=O)(=O)NCc1ccco1,9.2% (inactive)
22,Cc1ccc2cc(CN(CC3CCCO3)C(=S)NCc3ccco3)c(=O)[nH]c2c1 (stereo unspecified),1.74% (inactive)

row,Structure (SMILES),inhibition
1,CC1=CC(=O)N(c2cccc(C(F)(F)F)c2)C1c1ccc(Cl)cc1 (stereo unspecified),5.08% (inactive)
2,Cc1nc([N+](=O)[O-])c(Br)n1CC(=O)c1ccc(Br)cc1,18.9% (inactive)
3,Cc1nc([N+](=O)[O-])c(Br)n1CC(=O)c1ccc(F)cc1,52.5% (inactive)
4,Cc1nc([N+](=O)[O-])c(Br)n1Cc1ccccc1,28.8% (inactive)
5,Cc1nc([N+](=O)[O-])c(Br)n1CC(=O)c1ccccc1,37% (inactive)
6,CCN(c1ccccc1)S(=O)(=O)c1ccc(Cl)c(NC(=O)CSc2nncs2)c1,6.07% (inactive)
7,CCCCCCCCc1nc(SCC(C)=O)n[nH]1,8.52% (inactive)
8,O=C(CS(=O)(=O)c1cccc(Cl)c1)Nc1ccccc1Cl,-9.41% (inactive)
9,CC(C)(C)c1cnnn1-c1ccc(/C=N/Nc2ccc([N+](=O)[O-])cc2)cc1,-0.06% (inactive)
10,O=C(NCCN1CCN(c2ccccc2)CC1)c1cccn2c(=O)c3cc(Cl)ccc3nc12,8.3% (inactive)
11,O=[N+]([O-])c1ccc(O)c(N=Cc2sc3ccccc3c2O)c1,5.55% (inactive)
12,Cc1ccc(O)c(N=Cc2sc3ccccc3c2Cl)c1,11.1% (inactive)
13,CCCc1ccc(NS(=O)(=O)c2c(C)oc(C)c2C(=O)OC)cc1,3.72% (inactive)
14,CN1CCN(C(=S)c2cn(Cc3cccc(F)c3)c3ccccc23)CC1,2.92% (inactive)
15,COc1ccc(C)cc1S(=O)(=O)N1CCN(c2cccc(C(F)(F)F)c2)CC1,-1.59% (inactive)
16,CC1/C(=N/O)CC(c2ccccc2)N(C)C1c1ccccc1 (stereo unspecified),-3.61% (inactive)
17,CCC1C(c2ccccc2)N(C)C(c2ccccc2)CC1(O)c1ccccc1 (stereo unspecified),51.8% (inactive)
18,O=C(Nc1ccc(O)cc1C(=O)O)c1cccc(Br)c1,0.45% (inactive)
19,COc1cnc(-c2ccccn2)nc1Oc1ccccc1Cl,-2.44% (inactive)
20,Fc1ccc(Oc2ncccn2)c(F)c1,0.19% (inactive)
21,COc1cnc(-c2ccccn2)nc1Oc1ccc(Cl)cc1,71.9% (inactive)
22,Nc1cccnc1Oc1ccc(F)cc1F,-4.1% (inactive)
